# PubChem BioAssay (EPA / NIEHS)
# Inconclusive results are not listed. Calls of active or inactive are those of the source. How the source made its calls: active means hit-call score of the fitted dose curve at least 0.9, where 1 is the maximum; inconclusive means response in the unintended direction; inactive means score below 0.9.
# Read-out: sulfotransferase (SULT2A), SULT2A1 (gene 6822)
# Assay: CLD_SULT2A_48hr: CellzDirect (CLD) Gene Expression Assay for sulfotransferase (SULT2A) at 48 hours (AID 2283710);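 further: hits raise SULT2A1 transcript above the 0.2% DMSO vehicle baseline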
# Procedure: CLD_48hr is a cell-based, multiplexed-readout assay that uses hepatocyte, a human liver primary cell, with measurements taken at 48 hours after chemical dosing in a 96-well plate.CLD_SULT2A_48hr is one of 16 assay component(s) measured or calculated from the CLD_48hr assay. It is designed to make measurements of mRNA induction, a form of inducible reporter, as detected with chemiluminescence signals by Quantitative Nuclease Protection Assay (qNPA) technology.Data from the assay component CLD_SULT2A_48hr was analyzed at the endpoint, CLD_SULT2A_48hr, in the positive analysis fitting direction relative to DMSO as the negative control and baseline of activity. Using a type of inducible reporter, gain-of-signal activity can be used to understand changes in the reporter gene as they relate to the gene SULT2A1. Furthermore, this assay endpoint can be referred to as a primary readout. To generalize the intended target to other relatable targets, this assay endpoint is annotated to the transferase intended target family, where subfamily is sulfotransferase.
# Human hepatocyte cultures were treated daily for two consecutive days with fresh dosing solutions containing appropriate concentrations of the 320 ToxCast chemicals (chemical identities were blinded to CellzDirect and other ToxCast collaborators), vehicle control (0.2% DMSO), and positive control inducers as summarized in Table 1. Due to the large number of treatment groups and chemicals examined, the ToxCast chemicals were divided into two groups (spanning two independent cultures of hepatocytes from separate donor preparations (Hu778: ToxCast plates 1 and 2; Hu776: ToxCast plates 3 and 4). Each preparation of human hepatocyte cultures was treated with respective vehicle control, medium only control, set of six positive controls/reference chemicals for the five hepatic receptor pathways, and a subset of eight of the ToxCast chemicals (indoxacarb, pyrithiobac-sodium, norflurazon, cyhalofop-butyl, methomyl, thiram, acetochlor, and propiconazole). These replicate data, coupled with internal replicates designed within the blinded ToxCast chemical library, provided additional data to evaluate interindividual differences between hepatocyte preparations and their potential impact on chemical profiles.Cell morphology and integrity were evaluated using phase-contrast microscopy as an indicator of hepatocyte cell health (Tyson & Green, 1987). Cultures for each treatment group (i.e., media, vehicle [0.2% DMSO], positive control inducers [multiple concentrations], and the ToxCast chemicals [multiple concentrations]) were observed and cell morphology was assessed relative to vehicle control cultures at each harvest time point (0, 6, 24, or 48 h). […] Images were evaluated at the conclusion of the study to assess changes in cell integrity and account for the effects of chemical exposure on uncharacteristic changes in concentration-dependent gene expression profiles. The results from these determinations of apparent cytotoxicity were annotated (yes/no) alongside the corresponding qNPA data for reference.At the conclusion of each treatment period, hepatocyte cultures (96-well) were washed with 1 volume of HBSS, lysed by addition of 25 ul ArrayPlate lysis buffer (HTG, Tucson, AZ), and 70 ul/well of Denaturation Oil, denatured by incubation at 95C for 10 min, and frozen at approximately -70C until analysis by nuclease protection assay (qNPA) (Roberts et al., 2007). For qNPA analysis, cell lysates were thawed at 50C for approximately 30 min, qNPA probes were added, and samples were incubated at 95C for 10 min to begin the detection process by denaturing the target RNA, dissociating the duplexes and secondary structure hybridization. At the conclusion of the hybridization period, S1 nuclease reagent was added to each sample to digest all nonprotected nucleotides at 50C for 60-90 min. […]
SMILES,outcome,AC50
COC(=O)CSc1cc(N=c2sc(=O)n3n2CCCC3)c(F)cc1Cl,inactive,
CSC(=O)c1cccc2nnsc12,inactive,
CCC(C)OC(=O)N1CCCCC1CCO (centres undefined),inactive,
CC1(C)C(C=C(Cl)Cl)C1C(=O)OCc1cccc(Oc2ccccc2)c1 (centres undefined),inactive,
COC(=O)c1c(Cl)nn(C)c1S(=O)(=O)NC(=O)Nc1nc(OC)cc(OC)n1,inactive,
CCCCOC(=O)C(C)Oc1ccc(Oc2ccc(C(F)(F)F)cn2)cc1 (centres undefined),inactive,
CCCOC(=O)NCCCN(C)C,inactive,
CC(C)(C)[C@@H](O)[C@@H](Cc1ccc(Cl)cc1)n1cncn1,inactive,
C#CCOC(=O)[C@@H](C)Oc1ccc(Oc2ncc(Cl)cc2F)cc1,inactive,
OB(O)O,inactive,
COC(=O)c1ccccc1C(=O)O,inactive,
CC(C)(c1ccc(O)cc1)c1ccc(O)cc1,inactive,
CCCOC(=O)c1ccc(C(=O)OCCC)nc1,inactive,
COCCO,inactive,
COC(=O)c1ccc(CNS(C)(=O)=O)cc1S(=O)(=O)NC(=O)Nc1nc(OC)cc(OC)n1,inactive,
CCOC(=O)C(C)Oc1ccc(Oc2nc3ccc(Cl)cc3o2)cc1 (centres undefined),inactive,
COc1c(Cl)ccc(Cl)c1C(=O)O,inactive,

SMILES,outcome,AC50
CCOC(=O)[C@H](C)Oc1ccc(Oc2nc3ccc(Cl)cc3o2)cc1,inactive,
CCCN(CCC)c1c([N+](=O)[O-])cc(C(F)(F)F)c(N)c1[N+](=O)[O-],inactive,
CCOC(=O)C(C)Oc1ccc(Oc2cnc3cc(Cl)ccc3n2)cc1 (centres undefined),inactive,
CCCCC(CC)COC(=O)c1ccccc1C(=O)O (centres undefined),inactive,
CCC(O)=C1C(=O)CC(C(=O)O)CC1=O (centres undefined),inactive,
COC(=O)c1ccc(I)cc1S(=O)(=O)NC(=O)Nc1nc(C)nc(OC)n1,inactive,
CCSC(=O)N(CC(C)C)CC(C)C,inactive,
Cc1nn(C)c(Oc2ccccc2)c1C=NOCc1ccc(C(=O)OC(C)(C)C)cc1,inactive,
CCNc1nc(N)nc(Cl)n1,inactive,
c1ccc(Nc2ccccc2)cc1,,3.48 µM (active)
CCOC(=O)COc1cc(-n2ncc(C(F)(F)F)c(C)c2=O)c(F)cc1Cl,inactive,
CCN(Cc1c(F)cccc1Cl)c1c([N+](=O)[O-])cc(C(F)(F)F)cc1[N+](=O)[O-],inactive,
CCCCOCCOCCOCc1cc2c(cc1CCC)OCO2,,12 µM (active)
CCN(CC)C(=O)c1cccc(C)c1,inactive,
CCCCC(CC)CN1C(=O)C2C3C=CC(C3)C2C1=O (centres undefined),,20 µM (active)
CCOC(=O)NCCOc1ccc(Oc2ccccc2)cc1,inactive,
CCCN(CCC)C(=O)SCC,inactive,
